Measurements reported in PubChem BioAssay (EPA / NIEHS).
Results filed as inconclusive are left out. Active and inactive are the calls of the source. How the source made its calls, unless noted: active means hit-call score of the fitted dose curve at least 0.9, where 1 is the maximum; inactive means score below 0.9.

Experiments:
[1] = BSK_3C_VCAM1: BioMAP Diversity Plus: 3C Assay for Vascular cell adhesion molecule 1 (VCAM1) Biomarker Activity (AID 2282999); settings: BioMAP 3C HUVEC, VCAM1 ELISA, cytokine-stimulated; actives raise or lower the signal
Summary of the method: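 Human umbilical vein endothelial cells (3C system), biomarker read by ELISA 24 h after dosing; bidirectional fit against DMSO baseline. Cytotoxicity tracked by SRB total-protein staining in parallel cultures at biomarker time.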

[2] = BSK_4H_Eotaxin3: BioMAP Diversity Plus: 4H Assay for Eotaxin 3 Biomarker Activity (AID 2283000); settings: primary human endothelial cells (HUVEC); actives raise or lower the signal
Summary of the method: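 HUVEC, 24 h post-dose, ELISA for Eotaxin-3/CCL26. Gain or loss of signal fitted bidirectionally vs DMSO baseline.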

[3] = molecular target: human Peroxisome Proliferator-activated Receptor alpha (PPARa), PPARA (gene 5465) (UniProt Q07869); test: ATG_PPARa_TRANS: Attagene TRANS-FACTORIAL HepG2 Assay for human Peroxisome Proliferator-activated Receptor alpha (PPARa) (AID 2283001; active means hit-call score of the fitted dose curve at least 0.9, where 1 is the maximum)
Chain of human Peroxisome Proliferator-activated Receptor alpha (PPARa), PPARA (gene 5465) (Q07869 whole entry, looked up, the tested form may be a part): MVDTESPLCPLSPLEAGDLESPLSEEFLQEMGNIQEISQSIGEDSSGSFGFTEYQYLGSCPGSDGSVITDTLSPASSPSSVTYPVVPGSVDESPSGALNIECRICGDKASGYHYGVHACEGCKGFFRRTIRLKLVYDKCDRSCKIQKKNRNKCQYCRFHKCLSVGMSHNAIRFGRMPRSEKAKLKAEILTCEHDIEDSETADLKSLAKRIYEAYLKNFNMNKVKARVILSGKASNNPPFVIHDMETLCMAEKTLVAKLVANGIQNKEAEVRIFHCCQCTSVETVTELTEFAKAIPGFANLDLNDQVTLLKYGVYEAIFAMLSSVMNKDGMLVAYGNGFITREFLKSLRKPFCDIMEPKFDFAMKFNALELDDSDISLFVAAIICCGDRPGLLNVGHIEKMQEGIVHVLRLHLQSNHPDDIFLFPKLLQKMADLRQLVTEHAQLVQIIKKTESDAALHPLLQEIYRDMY
Summary of the method: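 Measures transcriptional activity of an exogenous chimeric PPARa-Gal4 protein in transiently transfected HepG2 cells after 24 h dosing. Reporter mRNA quantified via RT-PCR and capillary electrophoresis; DMSO served as negative control.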

[4] = molecular target: human Peroxisome Proliferator-activated Receptor delta (PPARd), PPARD (gene 5467) (UniProt Q03181); test: ATG_PPARd_TRANS: Attagene TRANS-FACTORIAL HepG2 Assay for human Peroxisome Proliferator-activated Receptor delta (PPARd) (AID 2283002; active means hit-call score of the fitted dose curve at least 0.9, where 1 is the maximum)
Chain of human Peroxisome Proliferator-activated Receptor delta (PPARd), PPARD (gene 5467) (Q03181 whole entry, looked up, the tested form may be a part): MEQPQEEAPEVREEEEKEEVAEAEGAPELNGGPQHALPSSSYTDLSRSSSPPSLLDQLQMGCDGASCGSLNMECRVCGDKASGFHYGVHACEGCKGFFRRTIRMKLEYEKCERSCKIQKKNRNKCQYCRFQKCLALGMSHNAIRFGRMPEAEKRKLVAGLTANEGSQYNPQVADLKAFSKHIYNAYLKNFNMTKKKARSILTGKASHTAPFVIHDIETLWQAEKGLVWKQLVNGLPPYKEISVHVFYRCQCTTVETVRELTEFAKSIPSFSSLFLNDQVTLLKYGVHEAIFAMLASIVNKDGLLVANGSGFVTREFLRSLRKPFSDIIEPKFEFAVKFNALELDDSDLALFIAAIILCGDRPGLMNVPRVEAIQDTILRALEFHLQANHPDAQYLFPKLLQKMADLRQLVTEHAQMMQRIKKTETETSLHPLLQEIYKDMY
Summary of the method: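 HepG2 cells transiently transfected with GAL4-UAS multiplexed reporter units driven by exogenous chimeric NR-GAL4 proteins; 24 h compound exposure. Reporter mRNA measured by RT-PCR, 6-FAM primer extension, HpaI digestion and capillary electrophoresis; gain of signal fitted relative to DMSO.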

[5] = read-out: Intercellular Adhesion Molecule 1 (ICAM1), ICAM1 (gene 3383); test: BSK_3C_ICAM1: BioMAP Diversity Plus: 3C Assay for Intercellular Adhesion Molecule 1 (ICAM1) Biomarker Activity (AID 2283003); settings: primary human endothelial cells (HUVEC); actives raise or lower the signal
Summary of the method: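 Primary human umbilical vein endothelial cells in the BioMAP 3C system were exposed to chemicals for 24 h, then ICAM-1 was quantified by ELISA. Activity was fitted bidirectionally against the DMSO negative control baseline.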

[6] = molecular target: human Retinoic Acid Receptor beta (RARb), RARB (gene 5915) (UniProt P10826); test: ATG_RARb_TRANS: Attagene TRANS-FACTORIAL HepG2 Assay for human Retinoic Acid Receptor beta (AID 2283004; active means hit-call score of the fitted dose curve at least 0.9, where 1 is the maximum)
Chain of human Retinoic Acid Receptor beta (RARb), RARB (gene 5915) (P10826 whole entry, looked up, the tested form may be a part): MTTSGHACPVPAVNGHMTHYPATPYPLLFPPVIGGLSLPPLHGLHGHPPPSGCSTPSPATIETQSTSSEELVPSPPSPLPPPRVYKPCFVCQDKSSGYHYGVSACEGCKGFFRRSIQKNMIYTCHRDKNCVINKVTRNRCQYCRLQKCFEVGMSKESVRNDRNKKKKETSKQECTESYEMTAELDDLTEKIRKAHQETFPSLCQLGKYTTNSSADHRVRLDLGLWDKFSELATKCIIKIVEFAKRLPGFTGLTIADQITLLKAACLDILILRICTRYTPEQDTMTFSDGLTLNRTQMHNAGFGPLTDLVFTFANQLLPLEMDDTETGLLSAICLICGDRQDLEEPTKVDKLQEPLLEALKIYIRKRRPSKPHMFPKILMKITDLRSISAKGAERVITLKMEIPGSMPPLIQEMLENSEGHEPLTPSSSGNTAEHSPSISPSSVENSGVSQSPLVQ
Summary of the method: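 HepG2 cells transiently transfected with multiplexed GAL4-UAS reporter units expressing chimeric NR–Gal4 fusions; 24 h compound exposure. Reporter mRNA quantified by RT-PCR, 6-FAM labelling, HpaI digestion and capillary electrophoresis; gain-of-signal fitted against DMSO baseline.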

[7] = BSK_3C_Proliferation: Cell Proliferation Assessment in the BioMAP Diversity Plus: 3C Assay (AID 2283006); settings: primary human endothelial cells (HUVEC);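 on AC50: potency may reflect either rise or fall in cell number versus DMSO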
Summary of the method: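 Human umbilical vein endothelial cells were grown sub-confluent and exposed to chemical for 48 h, then fixed with 10% TCA and stained with 0.1% sulforhodamine B; absorbance at 560 nm gave relative cell number, fitted bidirectionally against DMSO baseline.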

[8] = molecular target: Peroxisome proliferator-activated receptor gamma (Homo sapiens) (UniProt P37231); test: ATG_PPARg_TRANS: Attagene TRANS-FACTORIAL HepG2 Assay for human Peroxisome Proliferator-activated Receptor-gamma (PPARg) (AID 2283007; active means hit-call score of the fitted dose curve at least 0.9, where 1 is the maximum)
Chain of Peroxisome proliferator-activated receptor gamma (Homo sapiens) (P37231 whole entry, looked up, the tested form may be a part): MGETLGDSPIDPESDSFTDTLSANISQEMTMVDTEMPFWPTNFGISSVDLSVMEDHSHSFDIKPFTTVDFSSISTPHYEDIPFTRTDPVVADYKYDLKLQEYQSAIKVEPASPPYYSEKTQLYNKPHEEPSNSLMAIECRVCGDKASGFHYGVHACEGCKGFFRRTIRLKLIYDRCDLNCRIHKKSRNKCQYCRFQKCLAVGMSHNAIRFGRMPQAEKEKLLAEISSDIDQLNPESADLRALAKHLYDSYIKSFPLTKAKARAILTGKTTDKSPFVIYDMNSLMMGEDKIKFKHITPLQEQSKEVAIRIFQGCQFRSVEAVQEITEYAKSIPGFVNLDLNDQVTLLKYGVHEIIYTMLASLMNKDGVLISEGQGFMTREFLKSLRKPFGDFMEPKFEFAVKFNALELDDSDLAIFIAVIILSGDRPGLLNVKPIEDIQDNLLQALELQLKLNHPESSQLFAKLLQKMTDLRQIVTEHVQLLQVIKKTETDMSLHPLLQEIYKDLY
Summary of the method: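 After 24 h of chemical exposure, transfected HepG2 cells carrying PPARγ-Gal4 chimera reporter constructs are lysed for RNA. Reporter transcripts are measured by RT-PCR and capillary electrophoresis with fluorescent labelling, and gain of signal is fitted versus DMSO.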

[9] = molecular target: Nuclear receptor subfamily 1 group I member 2 (Homo sapiens) (UniProt O75469); test: ATG_PXR_TRANS: Attagene TRANS-FACTORIAL HepG2 Assay for human Pregnane X Receptor (PXR) (AID 2283008; active means hit-call score of the fitted dose curve at least 0.9, where 1 is the maximum)
Chain of Nuclear receptor subfamily 1 group I member 2 (Homo sapiens) (O75469 whole entry, looked up, the tested form may be a part): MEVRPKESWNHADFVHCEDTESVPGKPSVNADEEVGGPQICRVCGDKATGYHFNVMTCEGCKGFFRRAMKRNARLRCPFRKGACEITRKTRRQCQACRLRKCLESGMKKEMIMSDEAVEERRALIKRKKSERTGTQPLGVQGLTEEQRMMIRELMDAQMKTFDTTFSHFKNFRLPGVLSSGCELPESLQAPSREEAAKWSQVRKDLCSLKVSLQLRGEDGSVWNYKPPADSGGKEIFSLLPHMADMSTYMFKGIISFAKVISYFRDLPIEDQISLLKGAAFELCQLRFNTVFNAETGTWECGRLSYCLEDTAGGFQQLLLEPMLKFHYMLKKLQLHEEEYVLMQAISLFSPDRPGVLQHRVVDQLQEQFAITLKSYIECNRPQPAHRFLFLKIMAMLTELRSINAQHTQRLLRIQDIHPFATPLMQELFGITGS
Summary of the method: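 Fluorescence intensity of FAM-labelled, HpaI-digested reporter amplicons, separated by capillary electrophoresis, quantifies induction. HepG2 cells with PXR-Gal4 trans-reporter system were exposed 24 h; DMSO defines baseline.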

[10] = BSK_3C_uPAR: BioMAP Diversity Plus: 3C Assay for Urokinase-type plasminogen activator receptor (uPAR) Biomarker Activity (AID 2282998); settings: BioMAP 3C HUVEC, uPAR biomarker ELISA; actives raise or lower the signal
Summary of the method: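 A multiplexed primary-cell system built on human umbilical vein endothelium was used, with chemical present for 24 h before reading. Cell-surface uPAR was detected by ELISA; signal change in either direction counted against DMSO.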

Measured: AC50

CC(C)=CC1C(C(=O)OCc2coc(Cc3ccccc3)c2)C1(C)C (stereo unspecified)
active: [2] 8.05 µM | [7] 10.3 µM | [8] 13.1 µM
not listed: [10]
inactive: all other assays above

CC(C)C1(C)N=C(c2ncccc2C(=O)O)NC1=O (stereo unspecified)
not listed: [1] | [6] | [9]
inactive: all other assays above

N#Cc1c[nH]cc1-c1cccc2c1OC(F)(F)O2
inactive: [1] | [3] | [5] | [9]
active: [10] 12.8 µM | [2] 20 µM | [7] 5.61 µM | [8] 19.5 µM

CC(C)(C)C(=O)C(Oc1ccc(Cl)cc1)n1cncn1 (stereo unspecified)
active: [9] 19.9 µM
not listed: [3]
inactive: all other assays above

Cc1cc(C)nc(Nc2ccccc2)n1
inactive: all assays above

COCC(C)N(C(=O)CCl)c1c(C)csc1C (stereo unspecified)
active: [8] 3.79 µM
not listed: [1] | [4] | [6]
inactive: all other assays above

CCCCOCN(C(=O)CCl)c1c(CC)cccc1CC
inactive: [3] | [9]
active: [10] 31.2 µM | [2] 36.1 µM | [5] 32.2 µM | [7] 28.2 µM | [8] 1.38 µM

CCOc1cc(C(C)(C)C)ccc1C1COC(c2c(F)cccc2F)=N1 (stereo unspecified)
active: [10] 29.7 µM | [2] 29 µM | [7] 14.4 µM
not listed: [1] | [4]
inactive: all other assays above

COP(=S)(OC)SCn1nnc2ccccc2c1=O
not listed: [1]
inactive: all other assays above

CCN(CC)C(=O)C(C)Oc1cccc2ccccc12 (stereo unspecified)
active: [2] 10.8 µM | [7] 6.69 µM | [8] 50 µM | [9] 0.503 µM
inactive: [10] | [4] | [5]

CC(C)Oc1cccc(NC(=O)c2ccccc2C(F)(F)F)c1
active: [8] 30.9 µM | [9] 23.4 µM
not listed: [1]
inactive: all other assays above

OC(c1ccc(Cl)cc1)(c1ccc(Cl)cc1)C(Cl)(Cl)Cl
inactive: [8] | [9]
active: [10] 29.1 µM | [2] 29.8 µM | [5] 29 µM | [7] 11.6 µM

CO/N=C(/C1=NOCCO1)c1ccccc1Oc1ncnc(Oc2ccccc2Cl)c1F
active: [10] 5.95 µM | [2] 27.8 µM | [7] 17.4 µM
inactive: [4] | [5] | [8] | [9]

COc1cc(Cl)c(OC)cc1Cl
not listed: [4]
inactive: all other assays above

O=C(O)c1c(Cl)ccc2cc(Cl)cnc12
inactive: [10] | [2] | [3] | [5] | [7] | [8]

Cn1c(-c2ccccc2)cc(-c2ccccc2)[n+]1C
active: [10] 3.97 µM
not listed: [6] | [8] | [9]
inactive: all other assays above

CSC(=O)c1c(C(F)F)nc(C(F)(F)F)c(C(=O)SC)c1CC(C)C
active: [10] 32.6 µM | [7] 15.7 µM | [8] 10.9 µM | [9] 1.66 µM
not listed: [3]
inactive: all other assays above

CC1(C)CON(Cc2ccccc2Cl)C1=O
not listed: [10]
inactive: all other assays above

CCOc1nc(F)cc2nc(S(=O)(=O)Nc3c(Cl)cccc3Cl)nn12
active: [8] 24.6 µM
not listed: [6]
inactive: all other assays above

CCC(C)n1c(=O)[nH]c(C)c(Br)c1=O (stereo unspecified)
not listed: [4] | [6] | [8]
inactive: all other assays above

CC(C)Nc1nc(Cl)nc(NC(C)C)n1
not listed: [3] | [6]
inactive: all other assays above

O=C(Nc1ccccc1-c1ccc(Cl)cc1)c1cccnc1Cl
active: [8] 10.9 µM
not listed: [1] | [3] | [6]
inactive: all other assays above

O=C1C2CC=CCC2C(=O)N1SC(Cl)(Cl)Cl (stereo unspecified)
active: [7] 32.4 µM
not listed: [1] | [6]
inactive: all other assays above

Cc1nc(N(C)C)nc(OC(=O)N(C)C)c1C
not listed: [1] | [6]
inactive: all other assays above

O=P(O)(O)CCCl
not listed: [1]
inactive: all other assays above

CC(C)N1C(=O)c2ccccc2NS1(=O)=O
not listed: [6]
inactive: all other assays above

CC(C)N1C(=O)N(c2ccccc2)CSC1=NC(C)(C)C
active: [10] 30.4 µM | [1] 32 µM | [2] 31.2 µM | [7] 16.4 µM
inactive: [4] | [5] | [8] | [9]

CN=C=S
active: [8] 50 µM
not listed: [6]
inactive: all other assays above

COC(=O)NS(=O)(=O)c1ccc(N)cc1
not listed: [1] | [4] | [6]
inactive: all other assays above

CS(=O)(=O)c1ccc(C(=O)C2C(=O)CCCC2=O)c([N+](=O)[O-])c1
not listed: [6]
inactive: all other assays above

CCN(CC)c1nc(C)cc(OP(=S)(OC)OC)n1
active: [7] 28.7 µM | [8] 46.1 µM | [9] 13.8 µM
not listed: [10]
inactive: all other assays above

Clc1nc(Cl)nc(Nc2ccccc2Cl)n1
inactive: [10] | [2] | [5] | [7] | [9]
active: [8] 9.95 µM

COC(=O)c1c(C(F)F)nc(C(F)(F)F)c(C2=NCCS2)c1CC(C)C
active: [2] 6.71 µM | [7] 36.9 µM | [8] 45.5 µM | [9] 0.431 µM
not listed: [10]
inactive: all other assays above

O=c1n(Cl)c(=O)n(Cl)c(=O)n1Cl
not listed: [1]
inactive: all other assays above

COP(=S)(OC)Oc1ccc([N+](=O)[O-])c(C)c1
active: [10] 15.6 µM | [7] 25.6 µM | [8] 32.6 µM
not listed: [1] | [6]
inactive: all other assays above

CCSC(=O)N1CCCCCC1
active: [9] 84.4 µM
not listed: [1] | [3]
inactive: all other assays above

CCOP(=O)(OCC)Oc1nc(Cl)c(Cl)cc1Cl
active: [2] 30.5 µM | [7] 8.46 µM | [8] 30.8 µM
inactive: [4] | [5] | [9]

CC(C)NC(=O)N1CC(=O)N(c2cc(Cl)cc(Cl)c2)C1=O
active: [8] 23.4 µM | [9] 10.6 µM
inactive: [1] | [2] | [5] | [7]

CN/C(=N\[N+](=O)[O-])NCc1cnc(Cl)s1
inactive: [1] | [2] | [3] | [5] | [7] | [9]

Cc1ccc(N=CN(C)C=Nc2ccc(C)cc2C)c(C)c1
active: [2] 38.6 µM | [5] 30.3 µM | [7] 15.3 µM
inactive: [3] | [6] | [9]

Cc1cnc(C2=NC(C)(C(C)C)C(=O)N2)c(C(=O)O)c1 (stereo unspecified)
active: [9] 50 µM
inactive: [2] | [3] | [5] | [7] | [8]

Clc1cccc(C(Cl)(Cl)Cl)n1
inactive: [2] | [3] | [5] | [7] | [8] | [9]

COP(=O)(OC)O/C(C)=C/C(=O)N(C)C
not listed: [1] | [6] | [10]
inactive: all other assays above

C=CCOC(=O)C(C)(C)OC(=O)c1cc(-n2c(=O)cc(C(F)(F)F)n(C)c2=O)ccc1Cl
inactive: [1] | [2] | [5] | [7] | [8] | [9]

CCOP(=S)(OCC)Oc1nc(Cl)n(C(C)C)n1
inactive: [2] | [5] | [6] | [7] | [8]
active: [9] 2.39 µM

Cc1c(COC(=O)[C@@H]2[C@H](/C=C(\Cl)C(F)(F)F)C2(C)C)cccc1-c1ccccc1
active: [7] 12.7 µM
not listed: [1] | [3] | [10]
inactive: all other assays above

Nc1c(Cl)c(F)nc(OCC(=O)O)c1Cl
not listed: [3] | [4] | [10]
inactive: all other assays above

COc1cc(OC)nc(NC(=O)NS(=O)(=O)c2ncccc2OCC(F)(F)F)n1
not listed: [4] | [6] | [10]
inactive: all other assays above
